In PubChem BioAssay (EPA / NIEHS):
Results filed as inconclusive are left out. Calls of active or inactive are those of the source. How the source made its calls, unless noted: active means hit-call score of the fitted dose curve at least 0.9, where 1 is the maximum; inconclusive means response in the unintended direction; inactive means score below 0.9.

Legend:
[1] = biological target: mouse Estrogen Receptor alpha (Era), Esr1 (gene 13982) (UniProt P19785); assay: NVS_NR_mERa: NovaScreen (NVS) Nuclear Receptor Binding Assay for mouse Estrogen Receptor alpha (Era) (AID 2283378);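 further: hit means loss of bound radioligand signal relative to DMSO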
Chain of mouse Estrogen Receptor alpha (Era), Esr1 (gene 13982) (P19785 whole entry, looked up): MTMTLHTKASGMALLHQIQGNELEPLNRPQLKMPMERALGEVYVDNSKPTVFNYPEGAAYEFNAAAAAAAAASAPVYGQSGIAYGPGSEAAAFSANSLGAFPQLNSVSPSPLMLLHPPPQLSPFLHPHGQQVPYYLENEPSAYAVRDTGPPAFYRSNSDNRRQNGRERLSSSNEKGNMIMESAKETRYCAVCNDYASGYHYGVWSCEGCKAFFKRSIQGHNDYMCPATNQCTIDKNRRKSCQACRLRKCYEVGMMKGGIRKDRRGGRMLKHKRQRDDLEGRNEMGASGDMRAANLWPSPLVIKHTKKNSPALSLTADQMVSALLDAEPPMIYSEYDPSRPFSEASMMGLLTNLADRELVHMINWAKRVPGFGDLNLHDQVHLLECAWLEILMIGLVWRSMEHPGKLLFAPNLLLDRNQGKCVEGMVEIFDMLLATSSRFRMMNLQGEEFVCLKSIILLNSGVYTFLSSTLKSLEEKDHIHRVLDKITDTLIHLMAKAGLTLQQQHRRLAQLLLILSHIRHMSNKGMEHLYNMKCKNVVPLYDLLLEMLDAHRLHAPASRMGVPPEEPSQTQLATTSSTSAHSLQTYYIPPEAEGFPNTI
Method in brief: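 Cell-free radioligand competitive displacement binding, read by filter-based scintillation counting 18 h after dosing. Primary screen run in duplicate at 25 uM, actives retested in concentration series; loss of signal versus DMSO.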

[2] = biological target: Estrogen receptor (Homo sapiens) (UniProt P03372); assay: OT_ERa_GFPERaERE_0480: Odyssey Thera (OT) 8-hour HeLa Transcription Induction Assay for Estrogen Receptor (AID 2283381; active means hit-call score of the fitted dose curve at least 0.9, where 1 is the maximum; inactive means score below 0.9)
Chain of Estrogen receptor (Homo sapiens) (P03372 whole entry, looked up): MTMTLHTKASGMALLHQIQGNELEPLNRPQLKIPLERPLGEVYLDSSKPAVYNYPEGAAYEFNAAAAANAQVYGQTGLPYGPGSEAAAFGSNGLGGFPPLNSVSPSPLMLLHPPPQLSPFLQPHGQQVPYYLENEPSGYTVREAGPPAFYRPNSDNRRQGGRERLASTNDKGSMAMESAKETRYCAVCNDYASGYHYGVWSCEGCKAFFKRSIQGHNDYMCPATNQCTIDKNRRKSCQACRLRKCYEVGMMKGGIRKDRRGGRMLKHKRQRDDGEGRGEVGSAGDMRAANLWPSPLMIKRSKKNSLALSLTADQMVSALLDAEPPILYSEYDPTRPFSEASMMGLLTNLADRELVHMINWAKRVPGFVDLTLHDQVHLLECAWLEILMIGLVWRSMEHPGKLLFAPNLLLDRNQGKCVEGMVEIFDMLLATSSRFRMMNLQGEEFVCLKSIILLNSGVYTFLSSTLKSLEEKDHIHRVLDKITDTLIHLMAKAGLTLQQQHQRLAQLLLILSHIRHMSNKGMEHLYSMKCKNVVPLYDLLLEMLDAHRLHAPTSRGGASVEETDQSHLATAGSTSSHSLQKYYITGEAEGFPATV
Method in brief: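 Human cervical HeLa cells were treated for 8 hours, after which ERE-driven GFP induction was measured by fluorescence microscopy; increases over DMSO baseline defined activity.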

[3] = biological target: Estrogen receptor (Homo sapiens) (UniProt P03372); assay: OT_ERa_GFPERaERE_0120: Odyssey Thera (OT) 2-hour HeLa Transcription Induction Assay for Estrogen Receptor (AID 2283382)
Method in brief: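 Cells (human cervical HeLa) receive compound, incubate 2 hours, then are imaged for fluorescent reporter induction. Images are quantified by high content analysis, and activity is fitted as gain of signal against DMSO.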

[4] = biological target: Peroxisome proliferator-activated receptor gamma (Homo sapiens) (UniProt P37231); assay: OT_PPARg_PPARgSRC1_0480: Odyssey Thera (OT) 8-hour Protein-Complementation Assay for Peroxisome Proliferator-activated Receptor Gamma / SRC-1 Co-activator (AID 2283387)
Chain of Peroxisome proliferator-activated receptor gamma (Homo sapiens) (P37231 whole entry, looked up, the tested form may be a part): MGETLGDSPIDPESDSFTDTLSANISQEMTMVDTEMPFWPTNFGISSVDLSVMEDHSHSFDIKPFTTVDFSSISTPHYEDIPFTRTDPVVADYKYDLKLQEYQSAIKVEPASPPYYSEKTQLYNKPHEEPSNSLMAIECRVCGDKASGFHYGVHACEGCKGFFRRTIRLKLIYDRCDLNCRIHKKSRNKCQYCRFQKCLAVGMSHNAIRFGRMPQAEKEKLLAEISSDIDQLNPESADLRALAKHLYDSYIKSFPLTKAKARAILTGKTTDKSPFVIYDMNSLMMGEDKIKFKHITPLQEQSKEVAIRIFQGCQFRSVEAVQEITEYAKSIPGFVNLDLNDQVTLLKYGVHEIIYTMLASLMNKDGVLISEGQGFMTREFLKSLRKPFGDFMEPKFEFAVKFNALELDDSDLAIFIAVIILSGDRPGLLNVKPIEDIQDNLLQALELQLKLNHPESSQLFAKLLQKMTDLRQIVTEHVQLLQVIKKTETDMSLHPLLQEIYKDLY
Method in brief: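 HEK293T transiently transfected with PPARg and SRC-1 fused to Venus YFP fragments, compounds 8 h at 37C. Fixed, Draq5-stained cells imaged; nuclear/cytoplasmic 488 nm fluorescence ratio over at least 350 cells per image; gain fitted versus DMSO.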

[5] = biological target: Peroxisome proliferator-activated receptor gamma (Homo sapiens) (UniProt P37231); assay: OT_PPARg_PPARgSRC1_1440: Odyssey Thera (OT) 24-hour Protein-Complementation Assay for Peroxisome Proliferator-activated Receptor Gamma/ SRC-1 Co-activator (AID 2283388)
Method in brief: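 HEK293T transiently transfected with PPARg/SRC-1 split-Venus YFP fusions 48 h before dosing, then treated 24 h at 37C. Fixed cells imaged; nuclear/cytoplasmic 488 nm fluorescence ratio, gain of signal versus DMSO.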

[6] = biological target: Estrogen receptor beta (Homo sapiens) (UniProt Q92731); assay: OT_ER_ERbERb_1440: Odyssey Thera (OT) 24-hour HEK293T Protein-Complementation Assay for Estrogen Receptor-beta/-beta Homodimer (AID 2283380);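 further: scored as signal increase over DMSO baseline for both agonists and antagonists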
Chain of Estrogen receptor beta (Homo sapiens) (Q92731 whole entry, looked up, the tested form may be a part): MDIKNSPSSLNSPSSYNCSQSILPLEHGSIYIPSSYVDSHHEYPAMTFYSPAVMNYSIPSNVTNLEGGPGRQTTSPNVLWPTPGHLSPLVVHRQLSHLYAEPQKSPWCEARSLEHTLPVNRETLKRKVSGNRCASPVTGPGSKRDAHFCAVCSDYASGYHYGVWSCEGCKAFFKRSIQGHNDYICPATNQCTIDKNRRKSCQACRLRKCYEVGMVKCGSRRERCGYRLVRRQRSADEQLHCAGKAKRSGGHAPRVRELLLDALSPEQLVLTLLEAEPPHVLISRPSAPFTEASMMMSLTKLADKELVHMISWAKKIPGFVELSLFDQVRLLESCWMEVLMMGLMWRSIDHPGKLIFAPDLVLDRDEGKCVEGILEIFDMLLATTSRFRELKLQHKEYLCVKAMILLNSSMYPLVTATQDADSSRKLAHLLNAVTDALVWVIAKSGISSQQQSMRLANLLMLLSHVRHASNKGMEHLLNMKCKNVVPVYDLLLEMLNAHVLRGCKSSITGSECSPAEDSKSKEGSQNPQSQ
Method in brief: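 HEK293T cells stably expressing ER beta LBD (aa 310-547) homodimer fragment-complementation reporter, dosed 24 h. Cells formaldehyde-fixed, Draq5-stained; gain in nuclear (agonist) or nuclear plus cytoplasmic (antagonist) fluorescence versus DMSO read by laser scanning cytometry.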

[7] = biological target: Bile acid receptor (Homo sapiens) (UniProt Q96RI1); assay: OT_FXR_FXRSRC1_0480: Odyssey Thera (OT) 8-hour HEK293T Protein-Complementation Assay for Farnesoid X receptor/SRC-1 Co-activator (AID 2283383)
Chain of Bile acid receptor (Homo sapiens) (Q96RI1 whole entry, looked up, the tested form may be a part): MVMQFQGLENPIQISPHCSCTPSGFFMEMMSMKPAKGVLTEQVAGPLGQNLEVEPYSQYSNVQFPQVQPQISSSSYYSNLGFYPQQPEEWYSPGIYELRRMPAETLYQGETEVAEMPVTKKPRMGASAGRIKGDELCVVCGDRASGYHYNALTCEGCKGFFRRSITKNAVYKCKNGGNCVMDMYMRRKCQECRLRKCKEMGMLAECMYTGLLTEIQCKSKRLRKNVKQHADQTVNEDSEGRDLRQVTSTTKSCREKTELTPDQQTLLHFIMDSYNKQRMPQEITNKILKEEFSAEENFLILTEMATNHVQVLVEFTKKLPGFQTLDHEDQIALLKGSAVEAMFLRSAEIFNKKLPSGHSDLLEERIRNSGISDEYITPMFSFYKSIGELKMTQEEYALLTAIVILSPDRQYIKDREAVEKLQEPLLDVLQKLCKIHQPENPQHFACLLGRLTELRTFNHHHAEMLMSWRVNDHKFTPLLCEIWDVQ
Method in brief: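 PCA, HEK293T, 8 h compound exposure; FXR–SRC-1 binding reconstitutes split reporter; fluorescence intensity; positive-direction fit vs DMSO.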

[8] = biological target: Bile acid receptor (Homo sapiens) (UniProt Q96RI1); assay: OT_FXR_FXRSRC1_1440: Odyssey Thera (OT) 24-hour HEK293T Protein-Complementation Assay for Farnesoid X receptor/SRC-1 Co-activator (AID 2283384)
Method in brief: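 Measures ligand-driven FXR–SRC-1 co-activator recruitment in HEK293T via fragment complementation, fluorescence intensity at 24 h. DMSO served as negative control and baseline for gain-of-signal fitting.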

[9] = biological target: Agonist Androgen Response Element (ARE), AR (gene 367) (UniProt P10275); assay: OT_AR_ARELUC_AG_1440: Odyssey Thera (OT) 24-hour CHO-K1 Luciferase Assay for Agonist Androgen Response Element (ARE) (AID 2283379)
Chain of Agonist Androgen Response Element (ARE), AR (gene 367) (P10275 whole entry, looked up): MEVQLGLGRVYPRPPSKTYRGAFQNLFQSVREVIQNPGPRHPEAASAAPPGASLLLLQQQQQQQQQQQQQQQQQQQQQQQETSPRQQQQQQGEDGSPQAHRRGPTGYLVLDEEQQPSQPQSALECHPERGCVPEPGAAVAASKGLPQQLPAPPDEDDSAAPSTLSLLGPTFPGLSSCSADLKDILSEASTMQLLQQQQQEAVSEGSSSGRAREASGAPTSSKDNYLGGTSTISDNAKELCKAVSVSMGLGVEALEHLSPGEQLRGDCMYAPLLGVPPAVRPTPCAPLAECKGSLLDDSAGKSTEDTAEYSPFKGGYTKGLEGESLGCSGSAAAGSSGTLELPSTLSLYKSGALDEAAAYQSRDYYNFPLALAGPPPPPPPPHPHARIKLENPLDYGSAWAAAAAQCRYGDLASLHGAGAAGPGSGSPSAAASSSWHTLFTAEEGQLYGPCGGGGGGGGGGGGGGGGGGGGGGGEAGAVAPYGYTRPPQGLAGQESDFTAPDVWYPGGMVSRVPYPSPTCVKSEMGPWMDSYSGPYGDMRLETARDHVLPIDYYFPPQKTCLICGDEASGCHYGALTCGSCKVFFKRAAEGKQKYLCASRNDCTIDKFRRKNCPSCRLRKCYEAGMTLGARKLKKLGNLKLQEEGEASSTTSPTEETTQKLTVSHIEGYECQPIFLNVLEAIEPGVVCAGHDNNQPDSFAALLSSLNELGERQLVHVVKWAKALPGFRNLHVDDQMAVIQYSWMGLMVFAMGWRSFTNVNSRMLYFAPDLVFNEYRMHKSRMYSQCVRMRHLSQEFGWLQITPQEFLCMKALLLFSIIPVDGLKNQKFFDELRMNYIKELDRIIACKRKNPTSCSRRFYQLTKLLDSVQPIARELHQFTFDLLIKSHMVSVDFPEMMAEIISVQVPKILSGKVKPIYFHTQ
Method in brief: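 Gain-of-signal reporter endpoint: cells (CHO-K1, hamster) are treated 24 h, luciferin/ATP reagent added, and luminescence compared with DMSO baseline.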

[10] = CEETOX_H295R_11DCORT: CeeTox H295R High-throughput Steroidogenesis Assay for 11-Deoxycortisol (11DCORT) (AID 2283432; active means hit-call score of the fitted dose curve at least 0.9, where 1 is the maximum; inactive means score below 0.9;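 on AC50: human adrenal H295R cells prestimulated with 10 µM forskolin for 48 h; 11-deoxycortisol secreted into the medium measured by LC-MS/MS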); conditions: actives raise or lower the signal
Method in brief: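 H295R cells prestimulated 48 h with 10 uM forskolin, then exposed 48 h to chemical in 0.1% DMSO. 11-Deoxycortisol in medium quantified by HPLC-MS/MS after MTBE extraction; bidirectional fit versus DMSO. MTT viability read in same wells.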

[11] = CEETOX_H295R_OHPREG: CeeTox H295R High-throughput Steroidogenesis Assay for OH-Pregnenolone (OHPREG) (AID 2283434; active means hit-call score of the fitted dose curve at least 0.9, where 1 is the maximum; inactive means score below 0.9); conditions: actives raise or lower the signal
Method in brief: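 H295R, 10 uM forskolin pre-stim 48 h; test chemical 48 h, 0.1% DMSO final. MTBE extraction, reverse-phase C18 HPLC-ESI+ MS/MS of medium. Gain/loss vs DMSO; viability by MTT in same wells.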

[12] = CEETOX_H295R_OHPROG: CeeTox H295R High-throughput Steroidogenesis Assay for OH-Progesterone (OHPROG) (AID 2283435; active means hit-call score of the fitted dose curve at least 0.9, where 1 is the maximum; inactive means score below 0.9;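 on AC50: human adrenal H295R cells primed 48 h with 10 µM forskolin; 17alpha-hydroxyprogesterone secreted into medium measured by HPLC-MS/MS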); conditions: actives raise or lower the signal
Method in brief: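 Steps: seed H295R cells and adhere overnight; stimulate with 10 uM forskolin for 48 h; replace with chemical-containing medium (0.1% DMSO) for 48 h; extract medium with MTBE; quantify 17alpha-hydroxyprogesterone by reverse-phase C18 HPLC-MS/MS against a 7-point curve.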

[13] = CEETOX_H295R_ANDR: CeeTox H295R High-throughput Steroidogenesis Assay for Androstenedione (ANDR) (AID 2283436; active means hit-call score of the fitted dose curve at least 0.9, where 1 is the maximum; inactive means score below 0.9;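 further: human H295R adrenal cells exposed for 48 h with androstenedione measured in medium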); conditions: actives raise or lower the signal
Method in brief: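 48 h chemical exposure, H295R cells, DMEM/F12 + ITS+ and Nu-Serum. Medium androstenedione: MTBE extraction, C18 reverse-phase HPLC, ESI+ MS/MS. Fit bidirectional vs DMSO; MTT viability in same wells.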

[14] = CEETOX_H295R_CORTIC: CeeTox H295R High-throughput Steroidogenesis Assay for Corticosterone (CORTIC) (AID 2283437; active means hit-call score of the fitted dose curve at least 0.9, where 1 is the maximum; inactive means score below 0.9;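 further: corticosterone secreted into medium quantified by mass spectrometry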); conditions: actives raise or lower the signal
Method in brief: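 48 h forskolin (10 uM) prestim, then 48 h chemical exposure, final DMSO 0.1%. Readout: corticosterone in medium by LC-MS/MS after MTBE extraction. Gain/loss fit vs DMSO; MTT viability in same wells.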

[15] = CEETOX_H295R_CORTISOL: CeeTox H295R High-throughput Steroidogenesis Assay for Cortisol (AID 2283438; active means hit-call score of the fitted dose curve at least 0.9, where 1 is the maximum; inactive means score below 0.9); conditions: actives raise or lower the signal
Method in brief: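 Cortisol synthesis by H295R cells is measured 48 h after chemical dosing, following a 48 h stimulation with 10 uM forskolin. Hormone is extracted and quantified by HPLC-MS/MS, and activity is fitted bidirectionally against the DMSO control.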

[16] = CEETOX_H295R_DOC: CeeTox H295R High-throughput Steroidogenesis Assay for DOC (AID 2283439; active means hit-call score of the fitted dose curve at least 0.9, where 1 is the maximum; inactive means score below 0.9); conditions: actives raise or lower the signal
Method in brief: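 Steps: seed H295R, adhere overnight; 10 uM forskolin 48 h; replace with chemical medium (0.1% DMSO) 48 h; collect medium, MTBE extraction, HPLC-MS/MS for DOC. Viability then checked by MTT; cytotoxic chemicals diluted until viability ≥70%.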

[17] = CEETOX_H295R_ESTRADIOL: CeeTox H295R High-throughput Steroidogenesis Assay for Estradiol (AID 2283440; active means hit-call score of the fitted dose curve at least 0.9, where 1 is the maximum; inactive means score below 0.9;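 further: estradiol secreted into medium quantified by LC-MS/MS after dansyl derivatisation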); conditions: actives raise or lower the signal
Method in brief: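 H295R cells pre-stimulated 48 h with 10 uM forskolin, then exposed 48 h to chemical in 0.1% DMSO. Medium estradiol quantified by MTBE extraction, dansyl derivatisation and HPLC-MS/MS; bidirectional fit versus DMSO; MTT viability required >/=70%.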

[18] = CEETOX_H295R_ESTRONE: CeeTox H295R High-throughput Steroidogenesis Assay for Estrone (AID 2283441; active means hit-call score of the fitted dose curve at least 0.9, where 1 is the maximum; inactive means score below 0.9); conditions: actives raise or lower the signal
Method in brief: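 Estrone secreted into medium quantified by LC-MS/MS after dansyl chloride derivatization, following 48 h chemical exposure (0.1% DMSO final) of forskolin-prestimulated (10 uM, 48 h) H295R cells; gain or loss fitted against DMSO; MTT viability in same wells.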

[19] = biological target: Retinoic acid receptor RXR-alpha (Homo sapiens) (UniProt P19793); assay: OT_NURR1_NURR1RXRa_1440: Odyssey Thera (OT) 24-hour HEK293T Protein Complementation Assay for Nurr1/retinoid X receptor (RXR) (AID 2283386)
Chain of Retinoic acid receptor RXR-alpha (Homo sapiens) (P19793 whole entry, looked up, the tested form may be a part): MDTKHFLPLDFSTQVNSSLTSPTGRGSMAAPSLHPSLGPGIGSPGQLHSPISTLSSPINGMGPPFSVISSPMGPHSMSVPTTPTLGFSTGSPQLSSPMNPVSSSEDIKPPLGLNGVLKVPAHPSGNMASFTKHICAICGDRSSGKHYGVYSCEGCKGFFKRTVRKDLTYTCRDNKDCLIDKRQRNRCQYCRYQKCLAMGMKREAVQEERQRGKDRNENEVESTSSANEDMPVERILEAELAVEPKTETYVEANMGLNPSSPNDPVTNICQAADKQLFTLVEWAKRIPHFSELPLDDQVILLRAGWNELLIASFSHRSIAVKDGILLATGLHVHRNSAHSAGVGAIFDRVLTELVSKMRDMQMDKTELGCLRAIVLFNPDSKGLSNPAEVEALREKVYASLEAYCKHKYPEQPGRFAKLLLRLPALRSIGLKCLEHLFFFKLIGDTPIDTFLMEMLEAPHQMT
Method in brief: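 Steps: fragment-tagged Nurr1 and RXRα expressed in HEK293T; compounds added; after 24 h, complemented reporter quantified by fluorescence intensity; signal increase over DMSO fitted as the single endpoint.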

Measured: AC50

CC(C)C1=CC2=CC[C@@H]3[C@](C)(CCC[C@@]3(C)C(=O)O)[C@H]2CC1
inactive: [1] | [2] | [3] | [4] | [5]

O=C1C(N(CO)C(=O)NCO)N(CO)C(=O)N1CO (stereo unspecified)
inactive: [6] | [2] | [3] | [4] | [5]

NC(=O)c1ccccc1O
inactive: [6] | [2] | [3] | [7] | [8] | [4] | [5]

CCCCC/C=C\CCC=O
active: [9] 1.31 µM
not listed: [1] | [6] | [7] | [8] | [17] | [18] | [19]
inactive: all other assays above

CCCCCCCCCCCCCOP(=O)(O)O
active: [1] 39.4 µM
not listed: [7] | [8] | [9] | [13] | [19]
inactive: all other assays above

Cc1cc(C)c(C(=O)O)c(C)c1
active: [2] 93 µM | [3] 94.2 µM
inactive: [6] | [4] | [5]

CC1=CC[C@H]2C[C@@H]1C2(C)C
inactive: [6] | [4] | [5]
active: [2] 93.4 µM | [3] 93.6 µM

CC(=O)OC(C)C
inactive: [1] | [3] | [4] | [5]
active: [6] 25.9 µM | [2] 69.2 µM

CCCCCCCCO[C@@H]1O[C@H](CO)[C@@H](O)[C@H](O)[C@H]1O
inactive: [6] | [2] | [3] | [7] | [4] | [5]

C#CC1(O)CC[C@H]2[C@@H]3CCC4=CCCC[C@@H]4[C@H]3CC[C@@]21C (stereo partly specified)
inactive: [11] | [14]
active: [1] 6.99 µM | [10] 7.32 µM | [12] 7.02 µM | [15] 7.01 µM | [16] 2.03 µM

CC(C)(C)c1ccc(-c2ccc(C(C)(C)C)cc2)cc1
inactive: [9] | [6] | [2] | [3] | [4] | [5]
active: [7] 33.5 µM | [8] 76.6 µM

O=C(C(Cl)Cl)N1CCOC12CCCCC2
inactive: [6] | [2] | [3] | [7] | [8] | [4] | [5]

CCO[Si](C)(OCC)OCC
inactive: [6] | [2] | [3] | [19]

O=C(c1ccccc1)C1CCC1
inactive: [6] | [2] | [3] | [4] | [5]

CC(C)=CCC[C@H](C)CCO
inactive: [6] | [2] | [3] | [19] | [5]
active: [9] 0.239 µM

Oc1ccc(Cl)cc1Cc1cc(Cl)ccc1O
active: [6] 11.9 µM | [10] 6.93 µM
not listed: [1] | [7] | [8] | [19]
inactive: all other assays above

CC=C1CC2C=CC1C2 (stereo unspecified)
inactive: [6] | [2] | [3] | [7] | [8] | [4] | [5]

CCOC(=O)CC
inactive: [6] | [2] | [3] | [7] | [8] | [4] | [5]
